About 8,800 targets were measured; listed, in parts, are those with a hit and a random draw of the rest. About 0.5% of all pairs of compound and target were hits.

Common to all, as to test: log2 fold change, soluble protein after heating vs DMSO (PISA); higher = thermal stabilisation; K562 lysate, 10 uM; active = over 0.2 and 3.5 SD of the protein, either way, in both replicates (recomputed)
Compound in assay [1]: NCC(=O)Nc1ccc(-n2nc(C(F)(F)F)cc2-c2ccc3c(ccc4ccccc43)c2)cc1
Put shortly:
(§1)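 Quantification was by TMTpro 16plex LC-MS/MS with equalised channel sums, applied to the supernatant after 21,000xg for 90 min. Samples were crude K562 extract at 1 mg/mL protein in PBS pH 7.4 with 1 mM MgCl2, treated with 10 μM compound for 30 min, heated for 3 min across 48°C-58°C, pooled and brought to 0.5% NP-40 at 4°C. Values are log-two fold changes in thermal stability relative to solvent controls, from duplicates.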

Compound in assay [2]: O=C(CCCCCCC(=O)Nc1ccccc1)NO [vorinostat]
Put shortly:
as §1

Compound in assay [3]: O=C(O)c1ccc2c(c1)nc(Nc1cccc(Cl)c1)c1ccncc12 [silmitasertib]
Put shortly: as §1

Compound in assay [4]: O=C1NC(=O)C(c2cnc3ccccn23)=C1c1cn2c3c(cc(F)cc13)CN(C(=O)N1CCCCC1)CC2
Put shortly: as §1

Compound in assay [5]: c1cn2cc(-c3ccc4cn[nH]c4c3)nc(Nc3ccc(N4CCOCC4)cc3)c2n1 [entospletinib]
Put shortly: as §1

UniProt P11474, sequence (P11474 whole entry, looked up): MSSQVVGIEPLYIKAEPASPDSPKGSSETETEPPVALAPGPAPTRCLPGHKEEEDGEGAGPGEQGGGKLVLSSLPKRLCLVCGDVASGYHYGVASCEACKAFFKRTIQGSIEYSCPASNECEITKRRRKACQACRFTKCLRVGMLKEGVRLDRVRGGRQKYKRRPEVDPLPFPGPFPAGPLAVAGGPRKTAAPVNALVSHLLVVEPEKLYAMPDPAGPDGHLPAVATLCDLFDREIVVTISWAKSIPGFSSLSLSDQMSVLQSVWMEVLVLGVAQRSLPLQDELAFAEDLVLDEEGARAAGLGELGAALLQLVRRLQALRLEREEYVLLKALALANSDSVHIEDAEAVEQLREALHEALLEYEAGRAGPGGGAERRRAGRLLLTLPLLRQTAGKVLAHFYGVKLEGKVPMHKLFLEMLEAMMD
UniProt Q9NZC3, sequence (Q9NZC3 whole entry, looked up): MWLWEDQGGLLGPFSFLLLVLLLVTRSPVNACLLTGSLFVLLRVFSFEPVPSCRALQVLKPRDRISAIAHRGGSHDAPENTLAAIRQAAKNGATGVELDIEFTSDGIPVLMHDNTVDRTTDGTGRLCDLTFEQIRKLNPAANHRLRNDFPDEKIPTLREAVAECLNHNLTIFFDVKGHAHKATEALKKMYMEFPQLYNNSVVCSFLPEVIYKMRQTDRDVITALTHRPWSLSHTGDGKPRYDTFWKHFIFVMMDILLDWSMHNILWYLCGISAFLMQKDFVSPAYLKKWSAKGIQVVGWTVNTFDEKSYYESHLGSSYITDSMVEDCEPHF
UniProt Q9BQS8, sequence (Q9BQS8 whole entry, looked up): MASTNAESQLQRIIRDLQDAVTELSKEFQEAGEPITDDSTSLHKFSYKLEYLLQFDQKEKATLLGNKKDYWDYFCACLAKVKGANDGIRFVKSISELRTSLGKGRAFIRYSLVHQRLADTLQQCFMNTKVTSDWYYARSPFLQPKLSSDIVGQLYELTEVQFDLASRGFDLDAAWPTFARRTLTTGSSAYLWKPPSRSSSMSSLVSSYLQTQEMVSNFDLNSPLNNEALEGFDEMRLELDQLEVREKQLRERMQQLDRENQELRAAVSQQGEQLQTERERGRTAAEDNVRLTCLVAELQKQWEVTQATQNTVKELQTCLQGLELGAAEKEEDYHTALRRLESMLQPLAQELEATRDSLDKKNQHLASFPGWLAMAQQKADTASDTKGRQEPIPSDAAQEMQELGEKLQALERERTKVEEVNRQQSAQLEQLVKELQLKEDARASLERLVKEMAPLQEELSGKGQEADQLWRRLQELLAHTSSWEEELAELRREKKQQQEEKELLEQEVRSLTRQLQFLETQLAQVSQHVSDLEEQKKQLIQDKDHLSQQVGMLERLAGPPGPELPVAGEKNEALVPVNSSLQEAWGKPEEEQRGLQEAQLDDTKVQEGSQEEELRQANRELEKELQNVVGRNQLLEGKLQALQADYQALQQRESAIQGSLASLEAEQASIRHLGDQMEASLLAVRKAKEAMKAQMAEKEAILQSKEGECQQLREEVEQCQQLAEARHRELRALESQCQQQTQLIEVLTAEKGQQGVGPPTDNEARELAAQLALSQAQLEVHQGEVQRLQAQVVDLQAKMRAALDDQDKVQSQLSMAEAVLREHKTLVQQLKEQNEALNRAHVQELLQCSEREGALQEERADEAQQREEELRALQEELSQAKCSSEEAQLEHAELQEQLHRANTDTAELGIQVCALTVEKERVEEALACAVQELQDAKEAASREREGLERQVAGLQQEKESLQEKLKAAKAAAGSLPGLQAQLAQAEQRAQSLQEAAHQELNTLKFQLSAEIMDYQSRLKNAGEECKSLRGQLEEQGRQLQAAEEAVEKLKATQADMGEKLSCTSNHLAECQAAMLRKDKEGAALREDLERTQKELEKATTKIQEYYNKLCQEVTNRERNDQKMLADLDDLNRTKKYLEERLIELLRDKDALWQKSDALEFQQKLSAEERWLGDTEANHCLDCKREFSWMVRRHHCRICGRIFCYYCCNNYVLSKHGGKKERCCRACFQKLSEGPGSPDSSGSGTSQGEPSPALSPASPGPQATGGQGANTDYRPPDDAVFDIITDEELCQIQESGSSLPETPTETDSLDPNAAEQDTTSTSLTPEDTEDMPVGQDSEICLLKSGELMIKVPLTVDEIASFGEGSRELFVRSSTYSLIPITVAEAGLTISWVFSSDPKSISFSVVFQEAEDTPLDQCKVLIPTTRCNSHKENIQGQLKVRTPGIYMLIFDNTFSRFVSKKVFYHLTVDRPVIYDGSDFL
UniProt P35916, sequence (P35916 whole entry, looked up): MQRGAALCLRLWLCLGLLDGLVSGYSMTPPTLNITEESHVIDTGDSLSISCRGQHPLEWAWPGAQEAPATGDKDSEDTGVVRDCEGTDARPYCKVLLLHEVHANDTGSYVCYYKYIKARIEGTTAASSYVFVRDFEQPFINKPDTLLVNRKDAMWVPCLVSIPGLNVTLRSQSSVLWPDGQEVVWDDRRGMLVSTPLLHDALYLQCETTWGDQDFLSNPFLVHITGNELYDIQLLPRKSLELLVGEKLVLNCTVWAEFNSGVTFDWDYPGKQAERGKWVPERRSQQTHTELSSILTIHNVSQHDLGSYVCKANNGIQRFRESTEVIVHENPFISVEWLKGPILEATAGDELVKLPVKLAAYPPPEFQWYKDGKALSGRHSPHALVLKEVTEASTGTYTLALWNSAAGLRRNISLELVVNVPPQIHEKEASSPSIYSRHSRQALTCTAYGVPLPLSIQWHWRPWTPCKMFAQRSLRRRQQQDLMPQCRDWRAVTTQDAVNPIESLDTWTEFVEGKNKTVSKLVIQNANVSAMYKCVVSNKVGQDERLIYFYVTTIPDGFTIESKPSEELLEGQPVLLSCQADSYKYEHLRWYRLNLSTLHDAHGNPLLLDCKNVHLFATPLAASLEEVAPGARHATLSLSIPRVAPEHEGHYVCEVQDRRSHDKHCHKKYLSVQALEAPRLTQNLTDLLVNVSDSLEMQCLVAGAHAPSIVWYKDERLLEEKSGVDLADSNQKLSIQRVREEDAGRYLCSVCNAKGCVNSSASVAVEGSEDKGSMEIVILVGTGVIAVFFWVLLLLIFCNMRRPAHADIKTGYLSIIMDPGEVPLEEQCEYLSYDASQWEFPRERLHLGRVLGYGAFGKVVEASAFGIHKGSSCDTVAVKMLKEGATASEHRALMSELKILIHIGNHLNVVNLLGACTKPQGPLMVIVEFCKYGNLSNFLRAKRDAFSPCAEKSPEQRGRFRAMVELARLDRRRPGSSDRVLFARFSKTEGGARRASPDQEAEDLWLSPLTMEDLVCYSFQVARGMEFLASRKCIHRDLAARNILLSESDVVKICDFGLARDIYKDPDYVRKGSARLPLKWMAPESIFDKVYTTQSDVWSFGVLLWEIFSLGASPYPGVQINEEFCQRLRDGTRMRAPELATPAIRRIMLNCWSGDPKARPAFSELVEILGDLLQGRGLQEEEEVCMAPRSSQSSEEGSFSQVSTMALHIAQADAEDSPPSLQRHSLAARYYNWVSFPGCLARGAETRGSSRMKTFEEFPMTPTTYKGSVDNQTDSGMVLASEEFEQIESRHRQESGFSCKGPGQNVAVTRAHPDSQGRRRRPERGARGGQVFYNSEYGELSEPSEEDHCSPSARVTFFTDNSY
UniProt Q92562, sequence (Q92562 whole entry, looked up): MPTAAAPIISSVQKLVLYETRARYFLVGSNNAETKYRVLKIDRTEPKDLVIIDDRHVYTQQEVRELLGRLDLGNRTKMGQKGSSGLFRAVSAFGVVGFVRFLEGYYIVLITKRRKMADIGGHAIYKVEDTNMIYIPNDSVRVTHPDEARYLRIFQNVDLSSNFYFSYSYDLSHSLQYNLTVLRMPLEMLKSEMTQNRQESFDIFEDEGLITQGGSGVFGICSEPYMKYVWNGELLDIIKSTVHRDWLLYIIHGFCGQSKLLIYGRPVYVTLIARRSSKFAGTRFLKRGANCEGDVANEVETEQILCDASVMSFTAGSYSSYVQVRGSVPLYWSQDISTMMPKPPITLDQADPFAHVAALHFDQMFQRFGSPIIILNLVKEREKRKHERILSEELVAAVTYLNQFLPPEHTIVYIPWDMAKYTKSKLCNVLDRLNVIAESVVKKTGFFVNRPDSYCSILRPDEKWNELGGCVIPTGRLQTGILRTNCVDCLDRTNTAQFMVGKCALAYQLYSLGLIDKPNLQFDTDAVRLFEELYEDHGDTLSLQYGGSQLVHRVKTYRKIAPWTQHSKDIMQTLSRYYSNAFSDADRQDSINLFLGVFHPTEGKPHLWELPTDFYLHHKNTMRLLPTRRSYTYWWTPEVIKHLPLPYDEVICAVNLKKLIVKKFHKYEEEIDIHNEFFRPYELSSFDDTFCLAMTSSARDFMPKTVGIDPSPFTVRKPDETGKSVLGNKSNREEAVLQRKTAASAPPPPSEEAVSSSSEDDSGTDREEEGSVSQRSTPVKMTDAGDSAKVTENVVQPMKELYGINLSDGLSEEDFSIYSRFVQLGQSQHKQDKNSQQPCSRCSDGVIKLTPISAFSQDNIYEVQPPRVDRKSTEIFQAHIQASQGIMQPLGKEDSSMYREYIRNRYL
UniProt Q9H790, sequence (Q9H790 whole entry, looked up): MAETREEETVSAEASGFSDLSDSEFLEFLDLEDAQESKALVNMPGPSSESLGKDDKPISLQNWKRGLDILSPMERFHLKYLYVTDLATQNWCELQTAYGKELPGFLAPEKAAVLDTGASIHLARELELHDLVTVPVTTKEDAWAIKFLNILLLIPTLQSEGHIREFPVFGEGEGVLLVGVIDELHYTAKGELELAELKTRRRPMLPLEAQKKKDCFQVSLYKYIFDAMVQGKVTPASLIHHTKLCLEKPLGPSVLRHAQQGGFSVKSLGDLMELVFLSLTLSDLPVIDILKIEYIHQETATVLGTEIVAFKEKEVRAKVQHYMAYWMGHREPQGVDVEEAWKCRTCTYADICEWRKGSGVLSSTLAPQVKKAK
UniProt Q9UKR5, sequence (Q9UKR5 whole entry, looked up): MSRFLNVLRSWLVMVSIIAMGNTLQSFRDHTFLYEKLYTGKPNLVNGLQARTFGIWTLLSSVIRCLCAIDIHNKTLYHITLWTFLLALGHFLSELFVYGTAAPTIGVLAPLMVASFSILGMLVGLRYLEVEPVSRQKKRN

Regarding GCDH (UniProt Q92947), the log2 fold change in assay [1] was 0.004 (inactive); in assay [2], 0.34 (active); in assay [3], 0.161 (inactive); in assay [4] it was 0.187 (inactive); in assay [5], 0.046 (inactive).

Take EXO5 (UniProt Q9H790): the figures for the log2 fold change in assay [2], in assay [3] and in assay [4] were 0.043 (inactive), -0.06 (inactive) and 0.054 (inactive), respectively.

On to DST isoform 3 (UniProt Q03001), for which the log2 fold change is -0.041 (inactive) in assay [2], 0.087 (inactive) in assay [3] and -0.004 (inactive) in assay [5].

For GDE1 (UniProt Q9NZC3), the log2 fold change was -0.007 (inactive) in assay [2], 0.006 (inactive) in assay [3], 0.04 (inactive) in assay [4] and -0.162 (inactive) in assay [5].

FLT4 (UniProt P35916): the log2 fold change in assay [1] is -0.097 (inactive); in assay [2], -0.435 (active); in assay [3] it was 0.178 (inactive); in assay [5], 0.054 (inactive).

Take FASTKD2 (UniProt Q9NYY8): the log2 fold change is 0.008 (inactive) in assay [1]; -0.524 (active) in assay [2]; 0.044 (inactive) in assay [3]; 0.025 (inactive) in assay [4]; 0.013 (inactive) in assay [5].

For the target FYCO1 isoform 4 (UniProt Q9BQS8), the log2 fold change in assay [1] was -0.002 (inactive); in assay [2] it was -0.002 (inactive); in assay [3], 0.047 (inactive); in assay [4], 0.033 (inactive); in assay [5], -0.002 (inactive).

On to ERG28 (UniProt Q9UKR5), for which the log2 fold change in assay [5] was 0.009 (inactive).

Turning to FIG4 (UniProt Q92562), the log2 fold change in assay [1] is -0.037 (inactive); in assay [2], -0.517 (active); in assay [3], 0.017 (inactive); in assay [4] it was 0.056 (inactive); in assay [5], 0.052 (inactive).

As for FOXL2 (UniProt P58012), the results for the log2 fold change in assay [2], in assay [3] and in assay [5] were -0.501 (inactive), -0.027 (inactive) and -0.352 (inactive), respectively.

Turning to FAT1 (UniProt Q14517), the log2 fold change in assay [2] is -0.229 (inactive); in assay [3], 0.077 (inactive); in assay [4], -0.196 (inactive); in assay [5] it was -0.034 (inactive).

As to ESRRA (UniProt P11474), the log2 fold change in assay [1] is -0.094 (inactive); in assay [3], 0.063 (inactive); in assay [4], 0.026 (inactive); in assay [5], -0.034 (inactive).

The values above are taken from the supplement of paper PMC10849652.
